The values that follow come from PubChem BioAssay (NCATS).

The target of experiment [1] is Calcium and integrin-binding protein 1 (Homo sapiens) (UniProt Q99828). Nature of the experiment: Primary qHTS for Identification of Calcium Integrin Binding Protein 1 (CIB1) Competitor (AID 1508620; active = well fitted curve in the direction sought with a large enough effect; an effect the other way counts as inactive or inconclusive;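 also: GST tagged CIB1 binding a fluorescein labelled alphaIIb integrin peptide tracer; top concentration of the series differs between compounds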). The method in brief:
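CIB1-GST (1 uM final) and compound incubated 15 min at room temperature before adding FITC-alphaIIb peptide tracer (100 nM final). Competition for binding read by fluorescence polarization (ex 480, em 540) after another 15 min at room temperature.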
On the technique in general: Quantitative high-throughput screening tests each substance at several concentrations.

Experiment [2] has as its target Cytochrome P450 2D6 (Homo sapiens) (UniProt P10635). Nature of the experiment: Cytochrome P450 family 2 subfamily D member 6 (CYP2D6) small molecule antagonists: luciferase biochemical (cell-free) qHTS assay (AID 1645840). Also: nearly all actives have a fitted effect of over 55% in size. Also: potency is read from the fitted curve at half-maximal effect. An outline of the steps: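 P450-Glo CYP2D6 system: proluciferin substrate converted by enzyme to luciferin, read by luminescence proportional to activity. Enzyme-substrate mix with compound 10 min at room temperature, then NADPH regeneration 1 h before detection reagent.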

Experiment [3] concerns the target Cytochrome P450 2C9 (Homo sapiens) (UniProt P11712). Nature of the experiment: Cytochrome P450 family 2 subfamily C member 9 (CYP2C9) small molecule antagonists: luciferase biochemical (cell-free) qHTS assay (AID 1645842). Also: nearly all actives have a fitted effect of over 55% in size. Also: potency is read from the fitted curve at half-maximal effect. An outline of the steps: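 P450-Glo CYP2C9 system: proluciferin substrate with enzyme in mix containing 0.4% BSA, 10 min at room temperature, then NADPH regeneration solution added and incubated 1 h at 37C. Detection reagent stopped reaction; luminescence read after 20 min as RLU.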

Experiment [4] can be described thus: Primary qHTS for inhibitors of nuclear receptor binding SET domain protein 2 (NSD2) in an isogenic RCH-ACV NSD2 p.E1099K mutant (9B) (AID 1645876; active = well fitted curve in the direction sought with a large enough effect; an effect the other way counts as inactive or inconclusive; also: nearly all actives have a fitted effect of over 70% in size; also: potency is read from the fitted curve at half-maximal effect).

Values joined by “and” are separate entries in the source; they are usually repeats but may differ in a detail not shown here. Identical values can stand only once. Results filed as inconclusive are left out. Active and inactive are the calls of the source. Unless noted, calls follow the shape of the dose curve; as a rule, active = well fitted curve in the direction sought with a large enough effect in the repeat runs; inconclusive = weak or mixed curves; inactive = no such curve, though single readings can be large; an effect the other way counts as inactive or inconclusive.

Sequence of Cytochrome P450 2D6 (Homo sapiens) (P10635 whole entry, looked up): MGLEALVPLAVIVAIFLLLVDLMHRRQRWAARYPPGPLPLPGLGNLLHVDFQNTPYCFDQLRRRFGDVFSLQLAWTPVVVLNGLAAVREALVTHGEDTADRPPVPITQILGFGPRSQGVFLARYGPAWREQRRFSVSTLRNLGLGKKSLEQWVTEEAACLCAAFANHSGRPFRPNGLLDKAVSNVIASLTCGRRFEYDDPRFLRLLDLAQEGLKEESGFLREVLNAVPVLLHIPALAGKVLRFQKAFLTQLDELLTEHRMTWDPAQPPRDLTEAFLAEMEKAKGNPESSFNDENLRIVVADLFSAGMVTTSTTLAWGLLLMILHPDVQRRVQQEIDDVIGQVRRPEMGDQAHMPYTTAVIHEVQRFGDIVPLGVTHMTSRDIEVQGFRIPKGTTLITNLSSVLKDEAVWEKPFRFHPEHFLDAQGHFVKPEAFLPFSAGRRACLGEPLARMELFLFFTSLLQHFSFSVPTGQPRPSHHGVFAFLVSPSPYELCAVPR
Sequence of Calcium and integrin-binding protein 1 (Homo sapiens) (Q99828 whole entry, looked up): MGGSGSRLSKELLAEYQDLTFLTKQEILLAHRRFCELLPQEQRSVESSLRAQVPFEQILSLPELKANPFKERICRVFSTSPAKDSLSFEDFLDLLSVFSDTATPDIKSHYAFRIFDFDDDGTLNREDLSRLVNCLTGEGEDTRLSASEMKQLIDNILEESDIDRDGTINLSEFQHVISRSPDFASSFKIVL
Sequence of Cytochrome P450 2C9 (Homo sapiens) (P11712 whole entry, looked up): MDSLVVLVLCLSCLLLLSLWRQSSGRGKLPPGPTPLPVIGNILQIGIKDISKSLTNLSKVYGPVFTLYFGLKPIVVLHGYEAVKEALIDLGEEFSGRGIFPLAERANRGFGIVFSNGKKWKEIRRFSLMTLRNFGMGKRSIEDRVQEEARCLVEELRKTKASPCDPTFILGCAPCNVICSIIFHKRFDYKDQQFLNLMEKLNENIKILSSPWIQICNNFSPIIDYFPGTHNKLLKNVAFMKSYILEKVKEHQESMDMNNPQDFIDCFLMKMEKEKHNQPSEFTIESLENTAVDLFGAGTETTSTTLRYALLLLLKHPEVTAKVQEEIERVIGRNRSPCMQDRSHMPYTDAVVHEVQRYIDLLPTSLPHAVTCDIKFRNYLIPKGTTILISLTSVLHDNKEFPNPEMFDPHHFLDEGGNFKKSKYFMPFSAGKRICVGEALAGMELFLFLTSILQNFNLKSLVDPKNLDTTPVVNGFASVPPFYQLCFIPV

Regarding `CN(c1ccccc1CNc1nc(Nc2ccc3c(c2)CC(=O)N3)ncc1C(F)(F)F)S(C)(=O)=O`, in experiment [1], the Potency result was “inactive”. The Potency was 23.9 µM (active) in experiment [2], 1.51 µM (active) in experiment [3] and 1.29 µM (active) in experiment [4].

On to `Cc1onc(C(=O)N2CCN(C(c3ccc(Cl)cc3)c3ccc(Cl)cc3)CC2)c1[N+](=O)[O-]`, for which the Potency result in experiment [1] and in experiment [2] was “inactive” each time. The Potency is 5.35 µM (active) in experiment [3] and 0.23 µM (active) in experiment [4].

In the case of `CS(=O)(=O)N(CC(=O)NCC1CC1)c1cc(C(F)(F)F)ccc1Cl`, the Potency result in experiment [1], in experiment [2] and in experiment [4] was “inactive” throughout. In addition, in experiment [3], the Potency is 3.38 µM (active).

Consider `CC(C)(C)c1cc(Br)cc([C@H](CC(=O)O)NC(=O)CNC(=O)c2cc(O)cc(NC3=NCC(O)CN3)c2)c1` (some centres not stated), for which the Potency entry in experiment [1], in experiment [2], in experiment [3] and in experiment [4] was “inactive” throughout.

With `C#CCN(Cc1cc2c(=O)[nH]c(C)nc2cc1Br)c1ccc(C(=O)NCc2cccnc2)cc1`, the Potency entry in experiment [1], in experiment [2] and in experiment [4] was “inactive” throughout. Further, in experiment [3], the Potency is 3.01 µM (active).

For `NCc1ccc(Nc2ncc(F)c(Nc3ccccc3)n2)cc1`, the Potency entry in experiment [1] was “inactive”. Moreover, the Potency in experiment [2] is 15.1 µM (active); in experiment [3] it was 6.74 µM (active); in experiment [4], 3.25 µM (active).

Take `C[C@@H]1CN(Cc2ccccc2)C[C@H]1c1nc2c(cnn2C2CCOCC2)c(=O)[nH]1`: the Potency entry in experiment [1], in experiment [2], in experiment [3] and in experiment [4] was “inactive” in each case.

Consider `CN[C@H](C(=O)N[C@H](C(=O)N(C)[C@H](/C=C(\C)C(=O)O)C(C)C)C(C)(C)C)C(C)(C)c1ccccc1`, for which the Potency result in experiment [1], in experiment [2], in experiment [3] and in experiment [4] was “inactive” in each case.

As for `O=C(Nc1nc2ccccc2n1CCc1ccccc1)c1ccccc1`, the Potency entry in experiment [1] and in experiment [2] was “inactive” throughout. In addition, the Potency in experiment [3] was 8.49 µM (active); in experiment [4], 6.49 µM (active).

Consider `CN1CCC(Nc2nc(Nc3ccc(Oc4ccccc4)cc3)c3c(=O)[nH]cc(Br)c3n2)CC1`, for which the Potency entry in experiment [1] was “inactive”. For the same molecule, the Potency in experiment [2] is 5.35 µM (active); in experiment [3] it was 16.9 µM (active); in experiment [4], 1.83 µM (active).

For `O=C1N=C(N2CCOCC2)CN1c1ccc(Cl)cc1`, the Potency entry in experiment [1], in experiment [2], in experiment [3] and in experiment [4] was “inactive” each time.

On to `COc1cc(Nc2nc3c(s2)CCCC3c2ccc(F)cc2)ccc1-n1cnc(C)c1` (configuration not stated), for which the Potency entry in experiment [1] is “inactive”. In addition, the values for the Potency in experiment [2], in experiment [3] and in experiment [4] were 0.849 µM (active), 1.34 µM (active) and 11.5 µM (active), respectively.

As to `NC(=O)Nc1cc(-c2cccc(F)c2)sc1C(=O)NC1CCCNC1` (configuration not stated), the Potency result in experiment [1], in experiment [2] and in experiment [3] was “inactive” in each case. Moreover, the Potency in experiment [4] is 0.0728 µM (active).

With `COc1ccc(C(=O)C2CCN(CC(=O)N(Cc3nc4c(c(=O)[nH]3)COCC4)CC3CC3)CC2)cc1`, the Potency result in experiment [1], in experiment [2] and in experiment [4] was “inactive” throughout. For the same molecule, the Potency in experiment [3] is 8.49 µM (active).

Take `O=C(O)[C@@H]1C[C@H]2C[C@@H](CCc3nn[nH]n3)CC[C@H]2CN1`: the Potency result in experiment [1], in experiment [2], in experiment [3] and in experiment [4] was “inactive” each time.

With `O=C(CC(c1ccccc1)c1ccccc1)N1CCN(C(c2ccccc2)c2ccccc2)CC1`, the Potency result in experiment [1] and in experiment [2] was “inactive” in each case. For the same molecule, the Potency in experiment [3] is 4.77 µM (active); in experiment [4] it was 7.28 µM (active).

`Cc1cccc2c1NC(=O)C2(c1ccc(O)cc1)c1ccc(O)cc1`: the Potency result in experiment [1] was “inactive”. Besides, the figures for the Potency in experiment [2], in experiment [3] and in experiment [4] were 26.8 µM (active), 9.52 µM (active) and 3.25 µM (active), respectively.

Consider `Cc1ccc(C)c(OCCn2cc(C(=O)O)c3ccccc32)c1`, for which the Potency entry in experiment [1], in experiment [2] and in experiment [4] was “inactive” each time. Moreover, the Potency in experiment [3] was 13.5 µM (active).

`COc1ncc(Nc2ncc([C@H](C)N3CCN(S(C)(=O)=O)CC3)cc2-c2nc(C)nc(N)n2)cc1F`: the Potency entry in experiment [1] and in experiment [2] was “inactive” each time. Also, the Potency was 12 µM (active) in experiment [3]; 5.8 nM (active) and 5.9 nM (active) in experiment [4].

As to `COc1ccc(C(=O)Nc2ncc(-c3ccc(C(=O)O)cc3)s2)cc1`, the Potency result in experiment [1] and in experiment [2] was “inactive” throughout. The Potency in experiment [3] was 10.7 µM (active); in experiment [4], 1.63 µM (active).

As for `COC(=O)CCSCc1ccc(-c2onc(C)c2NC(=O)OC(C)c2ccccc2Cl)cc1` (configuration not stated), the Potency entry in experiment [1] and in experiment [4] was “inactive” throughout. The Potency in experiment [2] was 2.68 µM (active); in experiment [3] it was 1.51 µM (active).

With `COc1ccc(-c2ccc(-c3cn(C(=O)N4CCCCC4c4ccccc4)nn3)cc2)cc1` (configuration not stated), the Potency result in experiment [1], in experiment [2] and in experiment [4] was “inactive” in each case. Further, the Potency in experiment [3] is 2.13 µM (active).

Regarding `COc1cc2ncnc(N3CCC(Oc4cnc5ccccc5n4)C3)c2cc1OC` (configuration not stated), the Potency result in experiment [1] and in experiment [2] was “inactive” throughout. Also, the Potency in experiment [3] was 10.7 µM (active); in experiment [4], 0.258 µM (active).

Consider `CCc1cnn2c(NCc3ccc[n+]([O-])c3)cc(N3CCCCC3CCO)nc12` (configuration not stated), for which the Potency result in experiment [1] and in experiment [2] was “inactive” in each case. Moreover, the Potency was 15.1 µM (active) in experiment [3] and 0.0092 µM (active) in experiment [4].

For the molecule `O=C(O)c1cccc(S(=O)(=O)N2CCc3ccccc3C2)c1`, the Potency entry in experiment [1], in experiment [2], in experiment [3] and in experiment [4] was “inactive” throughout.

`N#CC(c1ccnc(OCc2ccc(CN3CCOCC3)cc2)n1)c1nc2ccccc2s1` (configuration not stated): the Potency entry in experiment [1], in experiment [2] and in experiment [4] was “inactive” throughout. In experiment [3], the Potency is 10.7 µM (active).

In the case of `CCOc1ccc(NC(=S)N2CCC(C(O)(c3ccccc3)c3ccccc3)CC2)cc1`, the Potency entry in experiment [1] and in experiment [4] was “inactive” throughout. For the same molecule, the Potency is 2.68 µM (active) in experiment [2] and 9.52 µM (active) in experiment [3].

As to `COC(=O)CC1CC(c2ccc(O)cc2)=NO1` (configuration not stated), the Potency result in experiment [1], in experiment [2], in experiment [3] and in experiment [4] was “inactive” each time.
